We go through seven sequences from publication PMC7862700, “An all-to-all approach to the identification of sequence-specific readers for epigenetic DNA modifications on cytosine”.

Assay in all cases: DAPPL (digital affinity profiling via proximity ligation, sequencing); 10 mM Tris-HCl pH 7.5, 50 mM NaCl, 1 mM DTT, 4% glycerol, room temperature, 30 min; GST-TFs on glutathione beads, 16-mer random dsDNA library, 0.1% formaldehyde crosslink after washing; high values mean tight binding
What all share (conditions): protein: recombinant; tags: N-terminal GST; dsDNA, one strand shown

The target of one assay is T1, FLI1 (Homo sapiens, UniProt Q01543 1-452).
T1 sequence: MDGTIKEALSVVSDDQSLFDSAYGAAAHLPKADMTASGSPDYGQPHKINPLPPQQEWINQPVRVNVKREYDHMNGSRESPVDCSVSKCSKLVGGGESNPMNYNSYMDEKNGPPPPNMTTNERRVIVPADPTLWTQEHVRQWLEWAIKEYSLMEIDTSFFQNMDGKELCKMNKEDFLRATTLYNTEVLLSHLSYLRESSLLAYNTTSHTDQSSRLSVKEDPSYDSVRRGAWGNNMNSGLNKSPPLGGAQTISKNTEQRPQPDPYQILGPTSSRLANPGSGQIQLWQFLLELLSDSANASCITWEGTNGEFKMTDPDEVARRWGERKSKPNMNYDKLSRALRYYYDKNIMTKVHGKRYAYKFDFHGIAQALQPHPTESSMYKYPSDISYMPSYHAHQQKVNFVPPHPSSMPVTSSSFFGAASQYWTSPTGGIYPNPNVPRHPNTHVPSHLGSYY
The method in brief: (§1)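 Human transcription factors carrying a GST fusion were produced in yeast, bound to glutathione beads, tagged with DNA barcodes and pooled together with a tag-only sample. Each pool was held with 200 nmole of a random double-stranded 16-mer DNA library in Tris/NaCl/DTT/glycerol buffer for 30 min at room temperature, then washed, crosslinked in 0.1% formaldehyde, proximity-ligated with BsaI/T4 ligase (1 h, 37 °C), PCR-amplified and sequenced on an Illumina NextSeq500. Binding signal is the read frequency of each hexamer for a given factor divided by its frequency in the tag-only sample.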

Another assay deals with T2, ELK1 (Homo sapiens, UniProt P19419 1-428).
T2 sequence: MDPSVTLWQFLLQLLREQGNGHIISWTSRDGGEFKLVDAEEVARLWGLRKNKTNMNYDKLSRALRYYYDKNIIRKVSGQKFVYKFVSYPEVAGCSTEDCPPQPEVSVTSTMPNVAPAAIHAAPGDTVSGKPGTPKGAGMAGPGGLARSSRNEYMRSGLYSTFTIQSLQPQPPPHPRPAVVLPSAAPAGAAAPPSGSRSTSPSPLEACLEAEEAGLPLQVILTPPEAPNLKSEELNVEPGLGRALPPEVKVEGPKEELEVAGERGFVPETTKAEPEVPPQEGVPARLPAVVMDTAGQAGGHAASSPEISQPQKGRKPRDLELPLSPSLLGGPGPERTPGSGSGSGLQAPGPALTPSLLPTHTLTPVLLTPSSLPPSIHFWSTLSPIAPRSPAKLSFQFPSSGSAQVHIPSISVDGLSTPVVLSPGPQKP
In short, it runs like this: as §1

In the next assay the target is T3, GABPA (Homo sapiens, UniProt Q06546 1-454).
T3 sequence: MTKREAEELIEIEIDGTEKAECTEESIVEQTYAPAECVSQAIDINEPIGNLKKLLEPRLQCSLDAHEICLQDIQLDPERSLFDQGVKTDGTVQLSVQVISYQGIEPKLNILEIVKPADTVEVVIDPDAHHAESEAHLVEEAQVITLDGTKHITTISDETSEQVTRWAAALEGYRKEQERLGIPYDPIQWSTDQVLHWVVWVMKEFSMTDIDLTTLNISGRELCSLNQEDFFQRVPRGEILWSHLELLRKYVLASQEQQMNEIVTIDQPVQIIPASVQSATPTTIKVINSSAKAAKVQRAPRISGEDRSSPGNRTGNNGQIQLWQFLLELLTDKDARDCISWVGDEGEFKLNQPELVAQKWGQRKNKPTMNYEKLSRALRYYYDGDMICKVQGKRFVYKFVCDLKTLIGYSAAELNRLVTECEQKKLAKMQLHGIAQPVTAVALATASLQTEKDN
In short, it runs like this: as §1

The next assay concerns the target T4, ERG (Homo sapiens, UniProt P11308 1-479).
T4 sequence: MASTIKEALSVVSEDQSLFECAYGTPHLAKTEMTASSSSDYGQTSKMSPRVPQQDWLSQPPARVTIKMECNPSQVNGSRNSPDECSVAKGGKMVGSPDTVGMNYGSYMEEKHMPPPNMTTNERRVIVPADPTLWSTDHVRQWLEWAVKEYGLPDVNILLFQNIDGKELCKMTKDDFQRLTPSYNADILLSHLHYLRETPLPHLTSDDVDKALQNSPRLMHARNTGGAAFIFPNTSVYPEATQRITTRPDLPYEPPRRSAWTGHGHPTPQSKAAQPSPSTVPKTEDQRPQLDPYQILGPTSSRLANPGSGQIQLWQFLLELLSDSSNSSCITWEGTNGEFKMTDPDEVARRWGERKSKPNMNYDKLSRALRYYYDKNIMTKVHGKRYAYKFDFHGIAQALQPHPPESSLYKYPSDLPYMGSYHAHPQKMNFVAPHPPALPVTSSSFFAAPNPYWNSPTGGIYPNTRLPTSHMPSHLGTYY
In short, it runs like this: as §1

In another assay the target is ELF1 (Homo sapiens, UniProt P32519 1-619). In short, it runs like this: as §1
Another assay has as its target T5, EHF (Homo sapiens, UniProt Q9NZC4 1-300).
T5 sequence: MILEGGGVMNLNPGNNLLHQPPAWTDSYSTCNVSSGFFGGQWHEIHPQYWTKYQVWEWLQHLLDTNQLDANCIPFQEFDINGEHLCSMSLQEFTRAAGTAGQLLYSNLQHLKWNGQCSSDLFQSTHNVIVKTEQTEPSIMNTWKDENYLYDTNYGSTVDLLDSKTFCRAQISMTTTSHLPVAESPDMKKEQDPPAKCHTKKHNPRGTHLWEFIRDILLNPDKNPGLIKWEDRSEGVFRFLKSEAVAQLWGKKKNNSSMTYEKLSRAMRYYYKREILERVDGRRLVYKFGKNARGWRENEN
In short, it runs like this:
as §1

The target in the next assay is SPI1 (Homo sapiens, UniProt P17947 1-270). The method in brief:
as §1

The target of another assay is SPIB (Homo sapiens, UniProt Q01892 1-262). In short, it runs like this:
as §1

A further assay addresses T6, ELK3 (Homo sapiens, UniProt P41970 1-407).
T6 sequence: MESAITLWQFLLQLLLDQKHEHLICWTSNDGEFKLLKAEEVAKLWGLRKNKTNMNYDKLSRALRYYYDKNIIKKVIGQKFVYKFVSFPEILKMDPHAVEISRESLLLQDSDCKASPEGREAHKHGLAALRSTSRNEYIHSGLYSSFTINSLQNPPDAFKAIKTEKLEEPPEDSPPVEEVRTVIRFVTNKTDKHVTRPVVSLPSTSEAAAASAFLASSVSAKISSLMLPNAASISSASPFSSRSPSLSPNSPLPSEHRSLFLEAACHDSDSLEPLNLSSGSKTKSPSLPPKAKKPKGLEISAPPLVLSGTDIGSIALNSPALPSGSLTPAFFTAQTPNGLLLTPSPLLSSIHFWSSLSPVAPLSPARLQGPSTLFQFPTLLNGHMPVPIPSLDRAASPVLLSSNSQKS
In short, it runs like this:
as §1

Chain of ELF1 (P32519 whole entry): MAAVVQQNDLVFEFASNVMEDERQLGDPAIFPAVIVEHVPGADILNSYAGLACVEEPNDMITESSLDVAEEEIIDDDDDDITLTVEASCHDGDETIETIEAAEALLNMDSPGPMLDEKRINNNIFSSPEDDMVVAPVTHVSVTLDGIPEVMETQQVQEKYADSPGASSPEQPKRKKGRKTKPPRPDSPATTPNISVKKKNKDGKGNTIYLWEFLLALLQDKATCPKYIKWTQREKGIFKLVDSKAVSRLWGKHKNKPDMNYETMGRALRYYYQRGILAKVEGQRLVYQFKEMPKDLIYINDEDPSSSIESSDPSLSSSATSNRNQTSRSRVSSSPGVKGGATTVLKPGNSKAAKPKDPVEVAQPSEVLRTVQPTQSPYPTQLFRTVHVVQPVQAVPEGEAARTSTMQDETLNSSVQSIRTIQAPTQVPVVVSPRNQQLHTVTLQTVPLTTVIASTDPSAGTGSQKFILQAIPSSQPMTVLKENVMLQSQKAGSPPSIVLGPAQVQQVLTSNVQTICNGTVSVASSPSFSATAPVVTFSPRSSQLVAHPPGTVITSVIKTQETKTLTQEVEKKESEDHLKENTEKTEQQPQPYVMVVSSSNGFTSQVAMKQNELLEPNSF
Chain of SPIB (Q01892 whole entry): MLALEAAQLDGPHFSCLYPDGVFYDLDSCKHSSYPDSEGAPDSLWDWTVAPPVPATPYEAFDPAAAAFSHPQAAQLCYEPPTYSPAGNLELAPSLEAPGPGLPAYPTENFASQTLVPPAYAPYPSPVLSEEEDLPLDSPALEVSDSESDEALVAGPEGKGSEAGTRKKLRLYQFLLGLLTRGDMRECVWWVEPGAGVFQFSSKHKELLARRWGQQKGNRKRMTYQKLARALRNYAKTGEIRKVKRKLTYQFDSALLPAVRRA

Take CCAACT: the binding signal was 1.26 fold enrichment (6-mer frequency, TF over GST control) with FLI1; 1.19 fold enrichment (6-mer frequency, TF over GST control) in the assay with ELK1; 1.23 fold enrichment (6-mer frequency, TF over GST control) with GABPA; 1.26 fold enrichment (6-mer frequency, TF over GST control) with ERG; 1.25 fold enrichment (6-mer frequency, TF over GST control) with ELF1; 1.24 fold enrichment (6-mer frequency, TF over GST control) with EHF. In addition, the binding signal was 1.14 fold enrichment (6-mer frequency, TF over GST control) with SPI1; 1.25 fold enrichment (6-mer frequency, TF over GST control) in the assay with SPIB; 1.19 fold enrichment (6-mer frequency, TF over GST control) in the assay with ELK3.
Take TTCACG: the binding signal was 1.48 fold enrichment (6-mer frequency, TF over GST control) in the assay with FLI1; 1.44 fold enrichment (6-mer frequency, TF over GST control) with ELK1; 1.41 fold enrichment (6-mer frequency, TF over GST control) with GABPA; 1.37 fold enrichment (6-mer frequency, TF over GST control) with ERG; 1.38 fold enrichment (6-mer frequency, TF over GST control) with ELF1; 1.29 fold enrichment (6-mer frequency, TF over GST control) with EHF. Also, the binding signal in the assay with SPI1 was 1.3 fold enrichment (6-mer frequency, TF over GST control); in the assay with SPIB, 1.31 fold enrichment (6-mer frequency, TF over GST control); with ELK3, 1.42 fold enrichment (6-mer frequency, TF over GST control).
Regarding TCGATT, the binding signal with FLI1 is 1.12 fold enrichment (6-mer frequency, TF over GST control); with ELK1, 1.11 fold enrichment (6-mer frequency, TF over GST control); in the assay with GABPA it was 1.13 fold enrichment (6-mer frequency, TF over GST control); in the assay with ERG it was 1.12 fold enrichment (6-mer frequency, TF over GST control); in the assay with ELF1, 1.12 fold enrichment (6-mer frequency, TF over GST control); with EHF, 1.05 fold enrichment (6-mer frequency, TF over GST control). In addition, the binding signal with SPI1 was 1.08 fold enrichment (6-mer frequency, TF over GST control); with SPIB, 1.15 fold enrichment (6-mer frequency, TF over GST control); with ELK3 it was 1.06 fold enrichment (6-mer frequency, TF over GST control).
On to CACGTT, for which the binding signal with FLI1 was 1.28 fold enrichment (6-mer frequency, TF over GST control); with ELK1, 1.35 fold enrichment (6-mer frequency, TF over GST control); with GABPA, 1.3 fold enrichment (6-mer frequency, TF over GST control); with ERG, 1.28 fold enrichment (6-mer frequency, TF over GST control); in the assay with ELF1, 1.29 fold enrichment (6-mer frequency, TF over GST control); in the assay with EHF, 1.24 fold enrichment (6-mer frequency, TF over GST control). Besides, the binding signal in the assay with SPI1 was 1.3 fold enrichment (6-mer frequency, TF over GST control); with SPIB, 1.21 fold enrichment (6-mer frequency, TF over GST control); with ELK3, 1.25 fold enrichment (6-mer frequency, TF over GST control).
Turning to CGGCTC, the binding signal was 1.27 fold enrichment (6-mer frequency, TF over GST control) with FLI1; 1.29 fold enrichment (6-mer frequency, TF over GST control) with ELK1; 1.2 fold enrichment (6-mer frequency, TF over GST control) in the assay with GABPA; 1.33 fold enrichment (6-mer frequency, TF over GST control) in the assay with ERG; 1.27 fold enrichment (6-mer frequency, TF over GST control) with ELF1; 1.31 fold enrichment (6-mer frequency, TF over GST control) with EHF. The binding signal with SPI1 is 1.33 fold enrichment (6-mer frequency, TF over GST control); in the assay with SPIB, 1.33 fold enrichment (6-mer frequency, TF over GST control); with ELK3, 1.31 fold enrichment (6-mer frequency, TF over GST control).
On to AAAAGC, for which the binding signal with FLI1 was 1.16 fold enrichment (6-mer frequency, TF over GST control); in the assay with ELK1, 1.13 fold enrichment (6-mer frequency, TF over GST control); with GABPA, 1.14 fold enrichment (6-mer frequency, TF over GST control); in the assay with ERG, 1.24 fold enrichment (6-mer frequency, TF over GST control); in the assay with ELF1 it was 1.2 fold enrichment (6-mer frequency, TF over GST control); in the assay with EHF, 1.14 fold enrichment (6-mer frequency, TF over GST control). Further, the binding signal is 1.55 fold enrichment (6-mer frequency, TF over GST control) with SPI1; 1.23 fold enrichment (6-mer frequency, TF over GST control) in the assay with SPIB; 1.15 fold enrichment (6-mer frequency, TF over GST control) with ELK3.
As to CTGCTT, the binding signal with FLI1 is 1.69 fold enrichment (6-mer frequency, TF over GST control); with ELK1 it was 1.57 fold enrichment (6-mer frequency, TF over GST control); with GABPA, 1.59 fold enrichment (6-mer frequency, TF over GST control); with ERG, 1.6 fold enrichment (6-mer frequency, TF over GST control); in the assay with ELF1 it was 1.65 fold enrichment (6-mer frequency, TF over GST control); with EHF, 1.88 fold enrichment (6-mer frequency, TF over GST control). Also, the binding signal with SPI1 was 1.75 fold enrichment (6-mer frequency, TF over GST control); with SPIB, 1.54 fold enrichment (6-mer frequency, TF over GST control); with ELK3, 1.58 fold enrichment (6-mer frequency, TF over GST control).
